# Assay results as given in the supplement of paper PMC8728848.
# About 410 targets per protein were measured; listed, in parts, are those with the strongest signals and a random draw of the rest.
# B1: rAAL-2 (Agrocybe aegerita) (protein)
# chain: MTSNVITQDLPIPVASRGFADIVGFGLDGVVIGRNAVNLQPFLAVKNFAQNAGGWLTTKHVRLIADTTGTGKGDIVGFGNAGVYVSVNNGKNTFADPPKMVIANFGYDAGGWRVEKHLRYLADIRKIGRADIIGFGEKGVLVSRNNGGLNFGPATLVLKDFGYDAGGWRLDRHLRFLADVTGNGHLDIVGFGDKHVFISRNNGDGTFAPAKSVIDNFCIDAGGWKIGDHPRFVADLTGDGTADIIGCGKAGCWVALNNGGGVFGQVKLVINDFGTDKGWQAAKHPRFIADLTGNGRGDVVGFGNAGVYVALNNGDGTFQSAKLVLKDFGVQQGWTVSKHRRFVVDLTGDGCADIIGFGEKETLVSYNDGKGNFGPVKALTNDFSFSGGKWAPETTVCWMANLDSSRH
# Tests used:
# Test in all cases: glycan array binding signal (z-score within array); higher = stronger binding
# Conditions in all cases: glycan notation: IUPAC condensed, linker removed
# [1] = target: Fuc(a1-2)Gal(b1-4)GlcNAc(b1-3)Gal(b1-4)GlcNAc(b1-2)Man(a1-3)[Fuc(a1-2)Gal(b1-4)GlcNAc(b1-3)Gal(b1-4)GlcNAc(b1-2)Man(a1-6)]Man(b1-4)GlcNAc(b1-4)GlcNAc
# Procedure, shortened: (§1)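 Columns mapping to the same glycan were averaged after glycan names were converted to IUPAC-condensed notation. The data come from 3228 arrays in the Consortium for Functional Glycomics database, limited to those with an available protein sequence. Binding is reported as a within-array Z-score averaged across arrays of one protein sequence and across linkers.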
# Fuc(a1-2)[Gal(a1-3)]Gal = target: Fuc(a1-2)[Gal(a1-3)]Gal
# Procedure, shortened: as §1
# [2] = target: Fuc(a1-2)[Gal(a1-3)]Gal(b1-3)GalNAc(b1-3)Gal(a1-4)Gal(b1-4)Glc
# Procedure, shortened: as §1
# [3] = target: Fuc(a1-2)[GalNAc(a1-3)]Gal
# Procedure, shortened: as §1
# [4] = target: Gal(a1-3)Gal(b1-3)GlcNAc(b1-3)GalNAc
# Procedure, shortened: as §1
# [5] = target: Gal(a1-3)Gal(b1-4)GlcNAc(b1-3)GalNAc
# Procedure, shortened: as §1
# [6] = target: Gal(a1-4)Gal(b1-4)GlcNAc(b1-2)Man(a1-3)[Gal(a1-4)Gal(b1-4)GlcNAc(b1-2)Man(a1-6)]Man(b1-4)GlcNAc(b1-4)GlcNAc
# Procedure, shortened: as §1
# [7] = target: Gal(b1-3)GlcNAc(b1-3)Gal(b1-4)GlcNAc(b1-6)[Gal(b1-3)GlcNAc(b1-3)]Gal(b1-4)Glc
# Procedure, shortened: as §1
# [8] = target: Gal(b1-3)[Fuc(a1-4)]GlcNAc(b1-6)GalNAc
# Procedure, shortened: as §1
# Gal(b1-4)GlcNAc(b1-2)Man = target: Gal(b1-4)GlcNAc(b1-2)Man
# Procedure, shortened: as §1
# [9] = target: Gal(b1-4)GlcNAc(b1-2)Man(a1-3)[Gal(b1-4)GlcNAc(b1-2)Man(a1-6)][Gal(b1-4)GlcNAc(b1-4)]Man(b1-4)GlcNAc(b1-4)[Fuc(a1-6)]GlcNAc
# Procedure, shortened: as §1
# [10] = target: Gal(b1-4)GlcNAc(b1-2)Man(a1-3)[Gal(b1-4)GlcNAc(b1-2)Man(a1-6)][GlcNAc(b1-4)]Man(b1-4)GlcNAc(b1-4)[Fuc(a1-6)]GlcNAc
# Procedure, shortened: as §1
# [11] = target: Gal(b1-4)GlcNAc(b1-2)Man(a1-3)[Gal(b1-4)GlcNAc(b1-2)][GlcNAc(b1-4)]Man(b1-4)GlcNAc(b1-4)GlcNAc
# Procedure, shortened: as §1
# [12] = target: Gal(b1-4)GlcNAc(b1-3)Gal(b1-4)Glc
# Procedure, shortened: as §1
# [13] = target: Gal(b1-4)GlcNAc(b1-3)Gal(b1-4)GlcNAc(b1-3)Gal(b1-4)GlcNAc
# Procedure, shortened: as §1
# [14] = target: Gal(b1-4)GlcNAc(b1-3)Gal(b1-4)GlcNAc(b1-3)Gal(b1-4)GlcNAc(b1-3)Gal(b1-4)GlcNAc(b1-3)Gal(b1-4)GlcNAc(b1-2)Man(a1-3)[Gal(b1-4)GlcNAc(b1-3)Gal(b1-4)GlcNAc(b1-3)Gal(b1-4)GlcNAc(b1-3)Gal(b1-4)GlcNAc(b1-3)Gal(b1-4)GlcNAc(b1-2)Man(a1-6)]Man(b1-4)GlcNAc(b1-4)GlcNAc
# Procedure, shortened: as §1
# [15] = target: Gal(b1-4)GlcNAc(b1-3)Gal(b1-4)GlcNAc(b1-3)Gal(b1-4)GlcNAc(b1-3)Gal(b1-4)GlcNAc(b1-3)Gal(b1-4)GlcNAc(b1-2)[Gal(b1-4)GlcNAc(b1-3)Gal(b1-4)GlcNAc(b1-3)Gal(b1-4)GlcNAc(b1-3)Gal(b1-4)GlcNAc(b1-3)Gal(b1-4)GlcNAc(b1-6)]Man(a1-6)[Gal(b1-4)GlcNAc(b1-3)Gal(b1-4)GlcNAc(b1-3)Gal(b1-4)GlcNAc(b1-3)Gal(b1-4)GlcNAc(b1-3)Gal(b1-4)GlcNAc(b1-2)Man(a1-3)]Man(b1-4)GlcNAc(b1-4)[Fuc(a1-6)]GlcNAc
# Procedure, shortened: as §1
# [16] = target: Gal(b1-4)GlcNAc(b1-3)Gal(b1-4)GlcNAc(b1-3)[Gal(b1-4)GlcNAc(b1-3)Gal(b1-4)GlcNAc(b1-6)]GalNAc
# Procedure, shortened: as §1
# Gal3S(b1-4)GlcNAc6S = target: Gal3S(b1-4)GlcNAc6S
# Procedure, shortened: as §1
# GalNAc(b1-4)GlcNAc6S = target: GalNAc(b1-4)GlcNAc6S
# Procedure, shortened: as §1
# [17] = target: GlcNAc(a1-3)Gal(b1-4)GlcNAc
# Procedure, shortened: as §1
# [18] = target: GlcNAc(a1-4)Gal(b1-3)GlcNAc
# Procedure, shortened: as §1
# [19] = target: GlcNAc(a1-4)Gal(b1-4)GlcNAc(b1-3)Gal(b1-4)Glc
# Procedure, shortened: as §1
binder,measurement,setting,value
B1,glycan array binding signal (z-score),[1],-0.083
same,glycan array binding signal (z-score),Fuc(a1-2)[Gal(a1-3)]Gal,-0.221
same,glycan array binding signal (z-score),[2],0.126
same,glycan array binding signal (z-score),[3],-0.342
same,glycan array binding signal (z-score),[4],-0.274
same,glycan array binding signal (z-score),[5],-0.36
same,glycan array binding signal (z-score),[6],0.062
same,glycan array binding signal (z-score),[7],-0.234
same,glycan array binding signal (z-score),[8],-0.064
same,glycan array binding signal (z-score),Gal(b1-4)GlcNAc(b1-2)Man,-0.16
same,glycan array binding signal (z-score),[9],-0.282
same,glycan array binding signal (z-score),[10],-0.482
same,glycan array binding signal (z-score),[11],-0.266
same,glycan array binding signal (z-score),[12],-0.317
same,glycan array binding signal (z-score),[13],-0.113
same,glycan array binding signal (z-score),[14],-0.319
same,glycan array binding signal (z-score),[15],0.032
same,glycan array binding signal (z-score),[16],0.004
same,glycan array binding signal (z-score),Gal3S(b1-4)GlcNAc6S,-0.11
same,glycan array binding signal (z-score),GalNAc(b1-4)GlcNAc6S,-0.107
same,glycan array binding signal (z-score),[17],4.67
same,glycan array binding signal (z-score),[18],3.84
same,glycan array binding signal (z-score),[19],4.64
